Compound activity as filed in PubChem.
The list is not random: actives were taken first. Their share in the collection is about 4.1%.
CaV13 FRET inh: Disruptors of the CACNA1D IQ motif to Ca2+-dependent inactivation inhibitor domain association, primary screening, Förster resonance energy transfer in intact living …; HEK cells, CFP/YFP FRET ICDI-IQ, plate reader, 10 min; percent FRET-ratio fall versus neutral wells; inhibition, % at 12.3 µM; 340,000 compounds, 0.098% hits; AID 743397;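 active = mean replicate inhibition of at least 30% and at least 1% of replicates passing that level; inconclusive = only one of the two criteria is met; inactive = neither criterion is met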;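 note: 0% = median of the neutral control wells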
PolyA inh: inhibitors of polyadenylation in S. cerevisiae; S. cerevisiae SKY197-pL101 polyadenylation reporter, beta-gal luminescence; efflux-impaired pdr1/pdr3 knockout yeast; score 100 = 6 SD above DMSO; activity score, % at 12 µM; 300,000 compounds, 0.02% hits; AID 1875;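 active = lowest replicate activity score at least 50, where 100 means six control SD above control mean; inconclusive = lowest score under 50 but half or more replicates reach 50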;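 note: yeast exposed to compound for 9 h at 30 °C; higher score means more reporter readthrough which indicates perturbed polyadenylation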
IDE inh: inhibitors of human insulin-degrading enzyme in cells | P14735 | HEK cells, FAbetaB cleavage, fluorescence polarization | inhibition, % at 5.59 µM | 320,000 compounds, 0.41% hits;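 active = percent inhibition above the average of all tested compounds plus 3 SD, set per screening campaign, cut at about 16% in these data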;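 note: IDE supplied by intact live HEK cells; FP after avidin binding of uncleaved biotin substrate so inhibition keeps polarization high; 0% = DMSO wells and 100% = 60 µM reference IDE inhibitor Ii1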
PfM18AAP inh: blocks P. falciparum M18 aspartyl aminopeptidase; recombinant PfM18AAP, H-Glu-NHMec fluorogenic cleavage; inhibition, % at 7.35 µM; 290,000 compounds, 1.2% hits; AID 1822;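 active = inhibition above the campaign mean inhibition over all tested compounds plus 3 SD, cut at about 28% in these data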;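 note: 0% = plate median of test compound wells and 100% = 2 mM ZnCl2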
IDE act: IDE (human) activation, cell-based; P14735; HEK cells, FAbeta-B cleavage, fluorescence polarization; 0% vehicle, 100% cell-free pure enzyme wells; activation, % at 5.96 µM; 340,000 compounds, 0.073% hits; AID 493087;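 active = activation above the mean of all tested compounds plus 3 SD, set per screening campaign, cut at about 17% in these data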
ALR inh: inhibitors of human sulfhydryl oxidase ALR. P55789. purified ALR, DTT oxidation, H2O2 HRP-luminol luminescence. inhibition, % (no concentration beside the values). 290,000 compounds, 3.8% hits. AID 485317;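 active = mean replicate inhibition above about 79%, with every replicate also reaching it, limit read from the data; inconclusive = only one of the two criteria met; inactive = mean below limit and not every replicate reaching it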
* marks the source's active call; other numbers are inactive results; ? = inconclusive; nt = not tested or not shown.

SMILES	CaV13 FRET inh	PolyA inh	IDE inh	PfM18AAP inh	IDE act	ALR inh
CCOc1ccc(NC(=O)CSC(N)=O)cc1	nt	-5	2	12	-9	99*
Cc1oc(-c2ccc(Cl)cc2)nc1CN1CCC(C(=O)NCCCN2CCOCC2)CC1	-5	13	6	-7	-1	-8
CSc1ncccc1C(=O)OCC(=O)C(C)(C)C	4	-4	-2	-2	2	2
O=C(CCN1CCCCCC1)c1ccccc1	-4	nt	-4	16	1	91*
COC(=O)c1cn(C(=O)c2cc(Br)ccc2Cl)c2ccccc12	-5	-17	2	3	3	-4
Cn1ccnc1C1CCCCN1C(=O)c1cc(COc2ccc(F)cc2Cl)on1 (stereo unspecified)	2	-8	2	-1	nt	-7
O=C(Nc1ccc(N2CCOCC2)nc1)c1cccs1	2	5	4	-3	8	-46
O=C(CSc1nc2ccccc2c(=O)n1Cc1ccccc1)Nc1ccc(Br)cc1C(=O)O	-4	3	7	-2	-3	97*
Fc1cccc(/C=N/Nc2ncnc3nc[nH]c23)c1	-10	3	0	30*	5	-2
Cc1nn(CCC(=O)NNC(=S)Nc2ccc(F)cc2)c(C)c1[N+](=O)[O-]	-4	24	1	12	-3	37
CC(C)Sc1nc2ccccc2n2cnnc12	-3	-4	5	9	3	99*
CC1CC=CCC1(CO)CO (stereo unspecified)	-6	nt	nt	nt	4	nt
CC(C)c1nnc(N2C(=O)c3oc4ccccc4c(=O)c3C2c2ccco2)s1 (stereo unspecified)	0	3	2	4	4	2
CCCCSCCCNC(=S)Nc1ccccc1C	-18	3	6	3	5	77*
COc1ccc(NCCC(O)c2ccc(Cl)cc2)cc1 (stereo unspecified)	-3	10	-3	-4	6	99*
CN1CCc2c(sc(NC(=O)Cc3ccccc3)c2C#N)C1	120*	13	0	6	10	nt
O=c1c(S(=O)(=O)c2ccc(Cl)cc2)cn(Cc2ccccc2F)c2ccc(F)cc12	-4	3	0	1	-7	8
CC1(C)CC(=O)c2cnn(-c3nc4ccccc4[nH]3)c2C1	-3	-15	-3	-2	1	94*
CCOc1ccc(NC(=O)CSc2ncn[nH]2)c([N+](=O)[O-])c1	-6	6	-3	30*	5	-15
CC(=O)c1cc(C)c(OC(=O)c2ccccc2)c(C)c1	-3	nt	nt	nt	4	nt
COc1ccc(N2CCN(C(CNC(=O)CC(C)(C)C)c3ccc4c(c3)OCO4)CC2)cc1 (stereo unspecified)	-4	-13	3	3	5	82*
O=C1c2ccccc2C(=O)N1c1ccc(S(=O)(=O)N2CCN(c3ccccc3)CC2)cc1	nt	-7	3	-9	4	-2
CC(C)COc1ccc(N)cc1OCC(C)C	-3	-11	-2	8	1	99*
COc1cc(C(=O)OCC(=O)Nc2nnc(-c3ccccc3)o2)cc(OC)c1OC	-6	10	-2	nt	4	nt
Cc1ccn2c(NC3CCCCC3)c(C)nc2c1	-4	-3	-3	3	-1	95*
SMILES	CaV13 FRET inh	PolyA inh	IDE inh	PfM18AAP inh	IDE act	ALR inh
O=C(CSc1nc(O)cc(=O)n1-c1ccccc1)c1ccc(Br)cc1	-3	-11	1	-5	1	98*
O=c1nccc(N/N=C/c2ccccc2O)[nH]1	-13	9	nt	29*	-6	0
Cn1cc(C(=O)N/N=C/C2=C(N3CCOCC3)C(=C\c3ccccc3)/CC2)ccc1=O	-5	-2	5	13	-7	89*
S=C1NC2=C(CCC/C2=C\c2ccccc2)C(c2ccccc2)N1 (stereo unspecified)	-6	-11	6	16	-9	31
O=C1C=C(c2ccc3ccccc3c2)C[C@@H](c2ccc(F)cc2)C1	-12	nt	2	nt	2	-33
Cc1cccc(C(=O)NCCC(=O)NCc2ccccc2Cl)c1	-2	nt	6	nt	1	nt
COc1ccc(-n2c(CNC(=O)c3cc(OC)c(OC)c(OC)c3)n[nH]c2=S)cc1	-8	3	0	4	-4	93*
COc1cccc(/C=N/Nc2snc(SC)c2C#N)c1O	-4	-10	1	9	3	86*
CCN(Cc1ccncc1)C(=O)c1cc(Br)cc(Br)c1O	-4	11	1	8	2	94*
O=C(CCN1CCc2ccccc2C1)c1ccc2c(c1)OCCO2	nt	11	-1	-9	5	98*
O=C(OCc1ccccc1)c1ccccc1	nt	-10	-2	nt	3	0
CCc1noc(C)c1C(=O)NNC(=O)COc1ccccc1C	-2	nt	3	nt	2	nt
Clc1ccc2[nH]c3c(c2c1)CCc1cn[nH]c1-3	nt	-15	2	4	5	99*
COc1ccc(/C=C2\Oc3ccccc3C2=O)cc1	-10	nt	6	nt	0	-17
CC(C)(C)C(=O)Nc1cc2c3c(c1)CCN3C(=O)CC2	-2	-14	7	-4	-1	nt
Cn1ccnc1SCc1cccc([N+](=O)[O-])c1	-2	9	-5	4	5	98*
Cc1cc(C)c2sc(N(CCCN(C)C)C(=O)COc3ccc(Cl)cc3)nc2c1	-7	-2	3	-1	27*	-9
CC1=C(C)CS(=O)N(S(=O)(=O)c2ccccc2)C1 (stereo unspecified)	-4	-33	-3	6	3	99*
O=C1C=C(c2ccc3c(c2)oc2ccccc23)C[C@@H](c2ccc3c(c2)OCO3)C1	-11	nt	7	nt	-2	-2
CCOC(=O)c1c(-c2ccccc2)[nH]c2ccc(O)cc12	nt	6	3	9	0	98*
O=C1NC(=NCc2ccccc2)S/C1=C/c1ccc(O)cc1	-3	4	10	7	2	94*
O=C(NCCSc1c[nH]c2ccccc12)C1CC1	-6	-18	2	-3	-2	98*
CC(=O)N1CCC(=NNc2nc3ccccc3[nH]2)CC1	2	-5	0	25	nt	100*
Cc1oc(-c2ccccc2Cl)nc1CS(=O)(=O)CC(=O)NC(C)c1ccccc1 (stereo unspecified)	-7	2	2	4	4	6
CC(C)(C)c1csc(NC(=O)CSc2nc3ccccc3c(=O)[nH]2)n1	-6	-11	-3	-3	0	94*
c1ccc2c(c1)CCCN2Cc1nnnn1CC1CCCO1 (stereo unspecified)	-6	-1	-4	6	2	26
